# Measurements published in PubChem BioAssay (NCI).
# About 83,000 compounds went through this panel and 20% of them were active in at least one assay; those are over-represented in the sample as a whole.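 For each line, cells grew in 96-well plates with the test compound present at a single concentration for 48 hours.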 Active and inactive are the calls of the source. How the source made its calls: active means growth percent below 10; inactive means the rest.
# Test system: SF-268 CNS
# Assay: NCI-60 one-dose screen, 48 h (100 = growth as untreated, 0 = no growth, -100 = all killed)
# Details: 10 µM unless noted
row,Structure (SMILES),growth
1,O=C1c2cccc3cccc(c23)C(=O)N1N1C(=O)c2cccc3c(N4CCOCC4)ccc(c23)C1=O,96.2% (inactive)
2,CCO/C=N/C1=C(C#N)C(c2ccc(OC)cc2)c2sc3c(F)cccc3c2O1 (stereo unspecified),44.2% (inactive)
3,Cc1ccc(CNc2ccc(Cl)cc2NCc2ccc(C)c(O)c2)cc1O,28.3% (inactive)
4,O=C(c1ccc(-c2nc(CSc3nc4ccccc4s3)no2)cc1)N1CCSCC1,77.1% (inactive)
5,C/C(=C(/c1ccc(Cl)cc1)c1ccc(OCCN2CCCC2)cc1)c1ccc(Cl)cc1,91.5% (inactive)
6,CC[C@]12C=CCN3CC[C@@]4(c5cc(NC(=O)CCC(=O)OCc6cn(Cc7ccc(F)cc7)nn6)c(OC)cc5N(C)[C@H]4[C@@](O)(C(=O)OC)[C@@H]1OC(C)=O)[C@@H]32,95.7% (inactive)
7,C=C(C)[C@@H]1CC[C@]2(C(=O)O)CC[C@]3(C)[C@H](CC[C@@H]4[C@@]5(C)C[C@@H](Cc6cn(CCO[C@@H]7O[C@H](COC(C)=O)[C@H](OC(C)=O)[C@H](OC(C)=O)[C@H]7OC(C)=O)nn6)[C@H](O)C(C)(C)[C@@H]5CC[C@]43C)[C@@H]12,61.2% (inactive)
8,C=CCn1c(SCC(=O)Nc2ccc(C(=O)/C=C/c3ccc(Cl)cc3)cc2)nnc1-c1cc(-c2ccc(S(N)(=O)=O)cc2)nc2ccccc12,74.8% (inactive)
9,CCOC(=O)C1=NN(c2ccccc2)C(=O)/C1=C\N1C(=O)CC(=O)NC1=S,93.9% (inactive)
10,CC12CCC3c4ccccc4CCC3(CO1)C2 (stereo unspecified),107% (inactive)
11,O=C1CC(N2C(=O)/C(=C/C(Cl)=C\c3ccc([N+](=O)[O-])cc3)SC2=S)C(=O)N1c1ccc(Cl)cc1 (stereo unspecified),21.8% (inactive)
